# Key:
# [1] = biological target: T1, Serine/threonine-protein kinase TBK1 (Homo sapiens) (UniProt Q9UHD2); details: at 10 µM
# T1 sequence (whole entry): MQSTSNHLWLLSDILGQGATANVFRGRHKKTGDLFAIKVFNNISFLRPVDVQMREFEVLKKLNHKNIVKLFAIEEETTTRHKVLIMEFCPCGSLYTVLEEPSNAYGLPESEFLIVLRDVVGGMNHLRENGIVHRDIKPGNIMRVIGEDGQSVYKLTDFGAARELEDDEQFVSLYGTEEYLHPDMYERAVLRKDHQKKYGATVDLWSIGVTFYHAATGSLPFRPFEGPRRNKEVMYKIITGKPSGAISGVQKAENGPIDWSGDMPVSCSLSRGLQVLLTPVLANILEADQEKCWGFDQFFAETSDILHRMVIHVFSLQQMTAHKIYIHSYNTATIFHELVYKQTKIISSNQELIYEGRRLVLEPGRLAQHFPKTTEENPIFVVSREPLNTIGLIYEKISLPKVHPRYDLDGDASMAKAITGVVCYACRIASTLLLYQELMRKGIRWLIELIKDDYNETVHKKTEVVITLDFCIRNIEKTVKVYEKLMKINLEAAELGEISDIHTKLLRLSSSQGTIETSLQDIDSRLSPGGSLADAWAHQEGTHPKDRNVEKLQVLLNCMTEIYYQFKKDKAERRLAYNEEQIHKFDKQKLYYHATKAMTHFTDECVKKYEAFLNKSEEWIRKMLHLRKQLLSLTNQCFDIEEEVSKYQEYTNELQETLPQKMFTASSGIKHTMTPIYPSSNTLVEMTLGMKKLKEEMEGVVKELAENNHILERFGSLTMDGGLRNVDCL
# [2] = biological target: T2, TGF-beta receptor type-1 (Homo sapiens) (UniProt P36897); details: at 1 µM
# T2 sequence (whole entry): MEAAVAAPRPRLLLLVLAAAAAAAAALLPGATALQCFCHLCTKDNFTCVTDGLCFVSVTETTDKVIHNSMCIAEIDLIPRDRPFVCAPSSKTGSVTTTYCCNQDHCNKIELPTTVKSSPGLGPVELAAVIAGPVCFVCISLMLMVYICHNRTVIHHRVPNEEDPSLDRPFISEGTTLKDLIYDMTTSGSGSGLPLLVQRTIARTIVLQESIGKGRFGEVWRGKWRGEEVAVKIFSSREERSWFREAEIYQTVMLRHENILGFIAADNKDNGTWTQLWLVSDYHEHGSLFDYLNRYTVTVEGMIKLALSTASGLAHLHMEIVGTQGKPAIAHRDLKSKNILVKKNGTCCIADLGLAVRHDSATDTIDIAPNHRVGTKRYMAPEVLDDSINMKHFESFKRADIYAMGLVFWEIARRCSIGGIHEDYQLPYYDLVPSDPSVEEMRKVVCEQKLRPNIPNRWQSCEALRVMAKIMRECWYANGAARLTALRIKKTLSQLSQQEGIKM
# [3] = biological target: T2, TGF-beta receptor type-1 (Homo sapiens); details: at 10 µM
# [4] = biological target: Insulin-like growth factor 1 receptor (Homo sapiens) (UniProt P08069); details: at 1 µM
# [5] = biological target: Insulin-like growth factor 1 receptor (Homo sapiens) (UniProt P08069); details: at 10 µM
# [6] = biological target: T3, Inhibitor of nuclear factor kappa-B kinase subunit alpha (Homo sapiens) (UniProt O15111); details: at 1 µM
# T3 sequence (whole entry): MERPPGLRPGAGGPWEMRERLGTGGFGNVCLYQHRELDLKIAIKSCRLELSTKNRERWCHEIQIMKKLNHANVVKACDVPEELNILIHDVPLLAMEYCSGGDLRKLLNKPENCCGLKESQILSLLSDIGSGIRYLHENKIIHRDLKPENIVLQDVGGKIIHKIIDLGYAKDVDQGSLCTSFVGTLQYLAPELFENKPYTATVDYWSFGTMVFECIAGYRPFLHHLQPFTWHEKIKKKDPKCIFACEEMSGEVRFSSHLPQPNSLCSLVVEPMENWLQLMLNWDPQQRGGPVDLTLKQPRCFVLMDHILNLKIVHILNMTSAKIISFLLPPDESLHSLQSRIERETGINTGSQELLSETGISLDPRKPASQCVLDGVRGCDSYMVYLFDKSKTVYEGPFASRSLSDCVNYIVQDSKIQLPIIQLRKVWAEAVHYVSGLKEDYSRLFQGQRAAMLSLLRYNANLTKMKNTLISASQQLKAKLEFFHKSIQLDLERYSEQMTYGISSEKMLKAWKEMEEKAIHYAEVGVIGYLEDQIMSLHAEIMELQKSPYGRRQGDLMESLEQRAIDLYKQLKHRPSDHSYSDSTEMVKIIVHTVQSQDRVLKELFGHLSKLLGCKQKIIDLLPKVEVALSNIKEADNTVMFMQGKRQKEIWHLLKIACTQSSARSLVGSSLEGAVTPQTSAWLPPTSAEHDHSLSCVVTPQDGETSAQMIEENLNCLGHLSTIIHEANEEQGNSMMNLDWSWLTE
# [7] = biological target: T3, Inhibitor of nuclear factor kappa-B kinase subunit alpha (Homo sapiens); details: at 10 µM
# [8] = biological target: T4, Inhibitor of nuclear factor kappa-B kinase subunit beta (Homo sapiens) (UniProt O14920); details: at 1 µM
# T4 sequence (whole entry): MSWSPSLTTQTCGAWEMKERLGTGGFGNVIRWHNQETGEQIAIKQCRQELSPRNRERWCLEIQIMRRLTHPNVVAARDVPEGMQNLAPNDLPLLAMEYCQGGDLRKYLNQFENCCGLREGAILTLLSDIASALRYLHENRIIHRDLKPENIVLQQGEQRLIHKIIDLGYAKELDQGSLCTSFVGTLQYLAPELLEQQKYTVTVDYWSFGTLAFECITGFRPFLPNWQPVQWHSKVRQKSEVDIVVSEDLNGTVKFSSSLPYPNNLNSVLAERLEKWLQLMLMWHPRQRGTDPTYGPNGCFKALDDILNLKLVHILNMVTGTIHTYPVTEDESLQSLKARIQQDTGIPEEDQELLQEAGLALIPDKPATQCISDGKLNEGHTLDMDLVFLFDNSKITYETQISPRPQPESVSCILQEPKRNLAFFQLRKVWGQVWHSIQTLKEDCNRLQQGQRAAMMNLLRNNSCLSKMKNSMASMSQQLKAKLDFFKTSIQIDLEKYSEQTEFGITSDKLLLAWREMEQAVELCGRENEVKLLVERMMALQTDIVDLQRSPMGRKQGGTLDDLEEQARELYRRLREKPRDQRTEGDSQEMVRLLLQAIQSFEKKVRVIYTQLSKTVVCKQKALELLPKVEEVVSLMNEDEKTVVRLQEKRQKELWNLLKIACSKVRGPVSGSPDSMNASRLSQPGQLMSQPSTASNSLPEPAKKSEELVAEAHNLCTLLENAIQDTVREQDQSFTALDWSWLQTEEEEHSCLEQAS
# [9] = biological target: T4, Inhibitor of nuclear factor kappa-B kinase subunit beta (Homo sapiens); details: at 10 µM
# [10] = biological target: Insulin receptor (Homo sapiens) (UniProt P06213); details: at 1 µM
# Sequence of Insulin receptor (Homo sapiens) (P06213 28-758 limits assumed): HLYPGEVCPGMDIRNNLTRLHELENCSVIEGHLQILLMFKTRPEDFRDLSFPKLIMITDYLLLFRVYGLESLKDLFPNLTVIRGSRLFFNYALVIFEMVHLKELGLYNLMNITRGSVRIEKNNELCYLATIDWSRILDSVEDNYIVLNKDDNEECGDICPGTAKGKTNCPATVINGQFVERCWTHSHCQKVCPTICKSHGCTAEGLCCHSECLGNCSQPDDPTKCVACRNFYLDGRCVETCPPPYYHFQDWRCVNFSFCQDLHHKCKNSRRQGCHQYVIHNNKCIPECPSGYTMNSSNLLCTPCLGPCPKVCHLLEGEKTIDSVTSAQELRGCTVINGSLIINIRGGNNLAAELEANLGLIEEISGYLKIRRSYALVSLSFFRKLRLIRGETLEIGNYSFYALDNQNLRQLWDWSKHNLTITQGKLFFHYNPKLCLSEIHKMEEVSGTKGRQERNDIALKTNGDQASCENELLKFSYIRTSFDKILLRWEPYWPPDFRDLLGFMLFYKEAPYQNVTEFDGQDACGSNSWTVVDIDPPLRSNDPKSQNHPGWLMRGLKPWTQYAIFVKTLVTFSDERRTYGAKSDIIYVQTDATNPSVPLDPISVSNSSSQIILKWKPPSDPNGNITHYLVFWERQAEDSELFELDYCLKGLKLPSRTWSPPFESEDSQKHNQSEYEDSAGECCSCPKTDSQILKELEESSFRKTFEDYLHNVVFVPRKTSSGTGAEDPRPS
# Sequence of Insulin receptor (Homo sapiens) (P06213 763-1382 limits assumed): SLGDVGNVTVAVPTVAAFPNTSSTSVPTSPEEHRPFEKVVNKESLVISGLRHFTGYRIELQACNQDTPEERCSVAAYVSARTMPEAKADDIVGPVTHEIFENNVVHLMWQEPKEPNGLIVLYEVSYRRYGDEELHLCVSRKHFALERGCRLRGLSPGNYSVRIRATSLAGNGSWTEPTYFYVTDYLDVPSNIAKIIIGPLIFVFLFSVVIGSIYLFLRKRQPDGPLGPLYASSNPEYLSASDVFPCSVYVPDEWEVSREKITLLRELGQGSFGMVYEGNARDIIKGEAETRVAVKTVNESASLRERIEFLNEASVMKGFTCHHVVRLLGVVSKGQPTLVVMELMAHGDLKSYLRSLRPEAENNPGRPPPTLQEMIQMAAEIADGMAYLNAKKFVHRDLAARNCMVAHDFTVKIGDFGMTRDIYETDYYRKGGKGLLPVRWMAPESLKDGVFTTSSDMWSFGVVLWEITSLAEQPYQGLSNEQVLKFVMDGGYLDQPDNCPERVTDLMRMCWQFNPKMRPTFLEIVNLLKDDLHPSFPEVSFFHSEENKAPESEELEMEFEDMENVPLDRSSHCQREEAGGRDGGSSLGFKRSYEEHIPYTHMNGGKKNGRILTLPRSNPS
# Sequence of Insulin-like growth factor 1 receptor (Homo sapiens) (P08069 31-736 limits assumed): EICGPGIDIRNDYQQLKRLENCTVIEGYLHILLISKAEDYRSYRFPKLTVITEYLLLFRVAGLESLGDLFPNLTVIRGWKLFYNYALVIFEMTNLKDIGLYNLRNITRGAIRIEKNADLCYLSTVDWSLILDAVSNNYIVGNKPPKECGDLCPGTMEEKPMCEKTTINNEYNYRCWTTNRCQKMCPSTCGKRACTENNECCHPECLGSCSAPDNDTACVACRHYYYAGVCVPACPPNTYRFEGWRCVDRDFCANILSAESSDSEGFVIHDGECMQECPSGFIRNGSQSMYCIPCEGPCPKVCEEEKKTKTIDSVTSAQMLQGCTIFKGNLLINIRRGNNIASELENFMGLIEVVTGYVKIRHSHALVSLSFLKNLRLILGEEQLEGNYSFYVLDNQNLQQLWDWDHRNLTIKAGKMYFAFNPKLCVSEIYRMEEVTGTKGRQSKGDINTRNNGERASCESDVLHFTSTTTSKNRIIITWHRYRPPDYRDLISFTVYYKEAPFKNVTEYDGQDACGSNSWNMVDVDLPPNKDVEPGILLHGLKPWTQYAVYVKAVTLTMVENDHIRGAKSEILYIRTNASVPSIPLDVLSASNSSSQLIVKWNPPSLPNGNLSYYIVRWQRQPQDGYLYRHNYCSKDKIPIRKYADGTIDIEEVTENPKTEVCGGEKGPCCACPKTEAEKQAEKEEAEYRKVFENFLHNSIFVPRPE
# Sequence of Insulin-like growth factor 1 receptor (Homo sapiens) (P08069 741-1367 limits assumed): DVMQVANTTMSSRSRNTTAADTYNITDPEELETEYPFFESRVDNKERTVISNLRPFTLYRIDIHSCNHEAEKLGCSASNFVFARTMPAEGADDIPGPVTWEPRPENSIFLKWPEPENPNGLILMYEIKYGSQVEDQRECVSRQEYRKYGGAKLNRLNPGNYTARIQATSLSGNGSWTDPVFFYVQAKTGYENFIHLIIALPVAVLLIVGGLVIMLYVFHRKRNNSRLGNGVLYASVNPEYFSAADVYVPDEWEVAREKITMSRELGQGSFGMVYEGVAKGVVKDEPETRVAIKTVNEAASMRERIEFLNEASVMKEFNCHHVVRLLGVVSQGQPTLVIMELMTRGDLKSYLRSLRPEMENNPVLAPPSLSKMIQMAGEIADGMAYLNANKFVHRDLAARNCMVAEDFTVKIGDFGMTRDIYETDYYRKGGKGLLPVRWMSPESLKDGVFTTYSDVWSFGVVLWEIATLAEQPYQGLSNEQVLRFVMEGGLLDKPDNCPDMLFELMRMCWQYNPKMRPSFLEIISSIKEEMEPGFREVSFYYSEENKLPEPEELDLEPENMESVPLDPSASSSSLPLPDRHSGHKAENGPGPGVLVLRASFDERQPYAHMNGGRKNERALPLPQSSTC
smiles,measurement,setting,value
Cn1nc2c3c(cccc31)C(=O)c1ccccc1-2,residual activity,[1],55%
same,residual activity,[2],85%
same,residual activity,[3],76%
same,residual activity,[4],89%
same,residual activity,[5],99%
same,residual activity,[6],110%
same,residual activity,[7],82%
same,residual activity,[8],100%
same,residual activity,[9],87%
same,residual activity,[10],94%
